Compound activity deposited in PubChem BioAssay by Broad Institute.
aSyn 5UTR act = Activators via SNCA 5'UTR binding, MLPCN; alpha-synuclein 5'UTR reporter, activators screen; hit rate 7.1% among 300,000; activity score, % (tested at 7.5 µM), hits read low; in the data active = activity score below about -60%
The depositor's hits bear a star. These entries were drawn from the full list.

SMILES	aSyn 5UTR act
Nc1nonc1-n1nnc(C(=O)N/N=C/c2cc(Br)ccc2O)c1CNc1ccccc1	70
Clc1ccc(-c2nnc(-c3ccccc3)o2)cn1	-153*
CCNc1nnc(-c2ccc(C)cc2)o1	-80*
O=C(Nc1nc2ccccc2[nH]1)c1ccc(Br)o1	-132*
O=C(Nc1ccc2c(c1)OCO2)N1CCCc2ccccc21	-103*
Cc1ccc(C(=O)Nc2cccc(-c3ccc(N4CCOCC4)nn3)c2)cc1	-70*
O=C(/C=C/c1cccs1)Nc1cccnc1	-175*
Nc1cc(Nc2ccc(Br)cc2)nc(N)n1	-149*
COc1ccc(NC(=O)c2sc(SC)nc2N)cc1	-197*
Brc1cccc2sc(N3CCCC3)nc12	-75*
CC(C)COC(=O)c1ccc(NC(=O)C2C3CCC(C3)C2C(=O)O)cc1 (stereo unspecified)	-131*
COc1ccc(N2CCN(c3ncccn3)CC2)cc1	-130*
Cn1ncc(Br)c1C(=O)Nc1ccc(Br)cn1	-89*
COc1ccccc1CN1CC(C(=O)N2CCCCO2)CCC1=O (stereo unspecified)	-77*
CC1=C[C@@H](C)[C@@H](c2ccc(C(F)(F)F)cc2)OC1=O	-63*
COc1cccc(/C=N/NC(=O)C(=O)Nc2ccccc2OC(F)(F)C(F)F)c1O	71
CCCCCCCn1c(NC(=O)CC)nc2ccccc21	68
Cc1cc(N2CCN(c3ccccc3F)CC2)nc2cc(O)ccc12	-64*
CCN(CC)c1ccc(NC(=O)Nc2ccccc2)cc1	-137*
COc1ccc(-c2cc(O)cc(O)c2)cc1	-143*
N#Cc1cccc(NC(=O)CSc2ccc3c4c(cccc24)C(=O)c2ccccc2-3)c1	-154*
C=CC(=O)Oc1ccc(N2Cc3ccccc3C2=O)cc1	-114*
C/C(=N\NC(=O)c1c(C)nc2ccccn12)c1ccc(O)cc1O	84
CCC(C)c1ccc(NC(=O)Nc2cnccn2)cc1 (stereo unspecified)	-188*
O=C(Nc1ccc2oc(-c3ccccc3)nc2c1)c1ccco1	-156*
SMILES	aSyn 5UTR act
Cc1cnc(C(=O)Nc2nccs2)cn1	-81*
O=C(Nc1cc2c(cc1Br)OCCO2)c1ccco1	-101*
N#C/C(=N\Nc1cccc(C(F)(F)F)c1)C(=O)c1ccsc1	-109*
O=C(COc1ccc([N+](=O)[O-])cc1)NNC(=O)c1cccs1	-78*
CCOC(=O)CSC1=NC(=O)/C(=C/c2ccc(Br)cc2)S1	-62*
Cc1ccc(NC(=O)Cc2nc(CSc3nnc(-c4ccc5c(c4)OCO5)o3)cs2)cc1	-77*
COc1cccc(NC(=O)CCC(=O)Nc2ccc3nc(N4CCOCC4)cc(C)c3c2)c1	-149*
O=C(NCC1COc2ccccc2O1)c1ccc(Cl)cc1 (stereo unspecified)	-93*
Cc1cccc(CN2C(=O)/C(=C\c3ccc(C(=O)NCCCN4CCN(C)CC4)cc3)Oc3ccccc32)c1	95
O=[N+]([O-])c1nn(-c2ccc3c(c2)OCCO3)n(O)c1=NC1CCCCCC1	-91*
O=C(CCc1ccccc1)NNc1cc(N2CCCCC2)nc(N2CCCCC2)n1	82
N#Cc1cccc(NC(=O)CSc2nnc(-c3n[nH]c4ccccc34)o2)c1	-277*
Cc1ccc(-c2noc(CNc3ccccc3)n2)cc1	-78*
COc1ccc(-c2oc3ncn(CCN4CCOCC4)c(=N)c3c2-c2ccc(OC)cc2)cc1	74
COc1ccc(Cc2nc3ccc(C(=O)NCCSC)cc3o2)cc1	-98*
C#Cc1ccc([C@@H]2C=C(C(=O)N3CCN(Cc4ccccc4)CC3)O[C@H](OCCCCO)C2)cc1	99
Oc1ccccc1-c1nnc(-c2ccc(C(F)(F)F)cc2)o1	-126*
COc1ccc2[nH]c(=O)c(CNc3ccccc3)cc2c1	-167*
Cn1c(N2CCOCC2)c(/C=N/OC(=O)c2ccc(F)cc2)c2ccccc21	73
Cc1cccc(-n2ncc3c(NCCCN4CCCC4=O)ncnc32)c1	-143*
COc1ccc(Nc2oc(-c3ccc(OC)cc3)nc2C#N)cc1	-132*
COCCNC(=O)c1ccc2c3n(nc2c1)-c1ccccc1CO3	-108*
COc1ccc(/C=N\NC(=O)C2CCCC2)cc1Br	-95*
COc1cccc(C2=NN(S(C)(=O)=O)C(c3cccs3)C2)c1 (stereo unspecified)	-107*
Cc1cccc(C)c1OCc1cc(C(=O)N2CCC(c3ccncc3)CC2)no1	-93*
SMILES	aSyn 5UTR act
Cn1ncc([N+](=O)[O-])c1C(=O)Nc1ccc(C2CCCCC2)cc1	-136*
O=C(Nc1c(F)cc(F)cc1Br)c1cc(-c2ccc(O)cc2)on1	-101*
Cc1cc(Cl)c(O)c(-n2nc3ccccc3n2)c1	-143*
CSc1nnc(NC(=O)c2ccco2)s1	-77*
O=[N+]([O-])c1nn(-c2ccc3c(c2)OCCO3)n(O)c1=Nc1ccccc1	80
COC(=O)c1ccc(NC(=O)C2CC3CCC2C3)cc1 (stereo unspecified)	-194*
O=[N+]([O-])c1ccc(Sc2cccc[n+]2[O-])c2nonc12	85
COc1ccccc1OCC(=O)N/N=C1\CCc2ccccc21	-143*
Cc1occc1C(=O)NNC(=O)c1ccccc1F	-82*
O=C(Nc1ccc2oc(-c3cccnc3)nc2c1)c1ccc([N+](=O)[O-])o1	-97*
CCOC(=O)c1c(C)nc(-c2ccccc2)nc1NC(=O)CC	-87*
Cc1ccc2c(Cl)c(C(=O)N/N=C/c3cccn3C)sc2c1	-135*
COC(=O)c1sc(-c2ccc(C(C)(C)C)cc2)cc1NC(=O)c1ccccc1C(=O)O	-67*
c1cnc2ccc(-c3ccc4ncccc4c3)cc2c1	-84*
Cc1cccnc1NC(=S)NC(=O)c1oc2ccccc2c1C	-226*
Cc1ccc(Nc2cc(C)nc(-c3ccccc3)n2)cc1	-124*
CCc1ccc(O)c(-c2cc(C(=O)Nc3cccnc3)[nH]n2)c1	-162*
O=C(CSc1nnc(SCc2ccc(Cl)cc2)s1)N/N=C/c1c(Cl)cccc1Cl	-69*
O=C(CC1CCCC1)Nc1nc2ccccc2[nH]1	-123*
CC(C)C(=O)Nc1ccc(NC(=O)c2ccco2)cn1	-86*
C/C(=N\NC(=O)c1ccccc1F)c1ccc(C#N)cc1	-64*
CCC(=NCCc1c(C)[nH]c2ccc(OC(F)(F)F)cc12)C1=C(O)CC(c2ccccc2)CC1=O (stereo unspecified)	107
O=C(Nc1nc2ccccc2[nH]1)C1CCC1	-104*
COc1cc(/C=N/NC(=O)c2cccs2)ccc1OCc1ccccc1	-105*
CC(=O)Nc1nc(NC(=O)/C=C/c2ccccc2)n(-c2ccccc2)n1	79
SMILES	aSyn 5UTR act
[O-][n+]1onc2c1CCc1c-2nn(-c2ccccc2Cl)[n+]1[O-]	-155*
COc1ccc(OC)c(/C=C/C(=O)NC2=NCCS2)c1	-71*
FC(F)(F)c1cnc(-c2cnc(-c3ccncc3)nc2)c(Cl)c1	-109*
CCn1c(O)c(C=NC2CCCC(C)C2C)sc1=S (stereo unspecified)	-133*
COc1ccc(Cn2c(-c3ccco3)nc3oc4cc(OC)ccc4c(=O)c3c2=O)cc1	-92*
O=C(COn1nnc2ccccc21)N1CCN(Cc2ccccc2)CC1	-66*
Cc1ccccc1OCc1nc(-c2ccc(NC(=O)c3ccc4c(c3)OCO4)cc2)no1	-109*
CCCOc1ccc(-c2nc(=S)[nH][nH]2)cc1	-77*
CCN(CC)S(=O)(=O)c1cccc(C(=O)NCCc2ccccc2)c1	-159*
O=C(N/N=C/C(Br)=C/c1ccccc1)C1CC1	-195*
O=C1/C(=C\c2ccc3c(c2)OCO3)CCC/C1=C/c1ccc2c(c1)OCO2	-93*
COc1ccccc1/C=C/C1(C(=O)NC2CCCC2)CC(=O)N1c1ccccc1 (stereo unspecified)	-138*
CC(C)(C)S(=O)(=O)c1cnc2c(-c3ccc(Cl)cc3)cnn2c1N	-78*
Cc1c(C(=O)NC2=NCCS2)oc2ccccc12	-62*
